From PubChem BioAssay come the findings set out here.

SMILES strings stand for the structures. Several values for one entry are separate records, joined by “and”; a condition that tells them apart may be missing. Equal values may be shown once.

A short description of the assay: probe aNOTCH2 binding on compound microarray – biochemical, small-molecule microarray, 635/667 nm fluorescence, primary screen (AID 1121).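 Further: score merges feature fluorescence read at 667 nm with its signal to noise.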 As to conditions: higher = more signal.
In the case of `C=CCN(C(=O)C(c1cccs1)N(C(=O)/C=C\C(=O)O)c1ccc(CCO)cc1)c1ccc(OC)cc1` (centres undefined), the composite z-score is -0.164 and -0.19.
As for `CO[C@@H]1COC(=O)CC=C[C@H](C)COC(=O)[C@H](C)NC(=O)CC=C[C@H]1C`, the figure is -0.164.
`CCOC(=O)c1ccc(NC(=O)O[C@H]2[C@H](OC(=O)Nc3ccccc3)[C@@H](OC(=O)Nc3ccccc3)[C@@H](OC)O[C@@H]2CO)cc1`: the composite z-score is 0.0149 and -0.0131.
Regarding `COC(=O)C1=C(C)N(Cc2ccccc2)C2=C(C(=O)c3ccccc3)[C@H](c3ccccc3)[C@@](O)(C(=O)OC)C(=O)N2[C@@H]1c1ccccc1`, the composite z-score was 0.0929 and -0.171.
As to `C[C@@]1([C@@H](NC(=O)Cc2ccccc2)c2ccc(-c3ccccc3)cc2)C[C@H]1C1CCCCC1`, the composite z-score was 0.24 and 0.797 and -0.324.
As to `CC(CO)N1C(=O)[C@@H]2C3C(=O)OCCC=C[C@H]3OC23C=CCN(CCN2CCOCC2)C(=O)[C@@H]13` (some centres undefined), the composite z-score was -0.113 and -0.147.
As for `C=C[C@H](C)[C@H](O)c1ccc(O)c2ccccc12`, the composite z-score was -0.109 and -0.114.
For `C=CCN(CCCC)C(=O)C(c1cccs1)N(C(=O)/C=C\C(=O)O)c1c(Cl)cccc1CO` (centres undefined), the composite z-score is -0.162 and -0.147.
As for `C#CCCCON=C1C[C@@H](O)[C@@H](O)[C@@H]2[C@@H]3C(=O)N(C4CCCCC4)C(=O)[C@@H]3CC[C@H]12`, the figure is -0.11; as for `Cc1ccc(S(=O)(=O)N[C@H]2COC(=O)[C@@H](C)COC(=O)[C@H](C)NC(=O)CC=C[C@H]2C)cc1`, -0.14.
As to `C=CCN(C(=O)C1N(CCOCCO)C(=O)C2C(C(=O)O)C3C=CC21O3)C(C)(C)C` (centres undefined), the composite z-score was -0.116 and -0.153.
To `C=CCN(CCCC)C(=O)C1N(CCOCCO)C(=O)C2C(C(=O)O)C3C=CC21O3` (centres undefined) belongs -0.211 and -0.185; to `COc1ccc(COC(=O)NN=C2C[C@@H](O)[C@@H](O)[C@@H]3[C@@H]4C(=O)N(C(C)(C)C)C(=O)[C@@H]4CC[C@H]23)cc1`, -0.0001.
With `COC(=O)C1=C2N(Cc3ccccc3)C(C)=C(C(=O)OC)[C@@H](c3ccccc3)N2C(=O)[C@](O)(C(=O)OC)C1`, the composite z-score is -0.171 and -0.0476.
As for `C[N+](C)(C)CCCCNC(=O)[C@@H]1C[C@@H]2C(=O)N[C@@H](CCCC[N+](C)(C)C)C(=O)N2[C@@H]1c1cccc(OCCO)c1`, the figure is -0.0066 and -0.0861.
To `C[C@@H]1CC[C@H]2C(=O)N3[C@@H](CC[C@@H](C)[C@@H]3c3ccc(-c4ccco4)cc3)C(=O)N2[C@H]1c1ccc(-c2ccco2)cc1` belongs 0.0079 and 0.0312; to `C=CCN(Cc1ccccc1)C(=O)C1N(c2ccc(CCO)cc2)C(=O)C2C(C(=O)O)C3C=CC21O3` (centres undefined), -0.201 and 0.0434; to `CC(C)N1CC=CC23O[C@@H]4C=CCCOC(=O)C4[C@H]2C(=O)N(C(C)CO)[C@@H]3C1=O` (some centres undefined), 0.502 and -0.221.
In the case of `CC(C)C(=O)N[C@@H]1CCCN1C(=O)C=Cc1ccccc1`, the composite z-score is -0.14.
In the case of `CO[C@@H]1COC(=O)[C@H](Cc2ccccc2)NC(=O)CC=C[C@@H](C)[C@H](OC)COC(=O)[C@@H](C)NC(=O)CC=C[C@H]1C`, the composite z-score was -0.173 and -0.214.
In the case of `COC(=O)[C@@]1(Cc2ccc(OC)cc2)[C@H]2c3cc(C(=O)N(C)C)n(Cc4ccc(O)c(OC)c4)c3C[C@H]2CN1C(=O)c1ccccc1`, the composite z-score was 0.357 and 0.124.
On to `C=CCN(CCCCC)C(=O)C1N(CCCCCCO)C(=O)C2C(C(=O)O)C3C=CC21O3` (centres undefined), for which the composite z-score was 0.316 and -0.193.
For the compound `O=c1n(-c2ccccc2)c(=O)n2n1CC[C@@H]1C(=NOC[C@@H](O)COCc3ccco3)[C@H]3O[C@H]3[C@@H](O)[C@@H]12`, the composite z-score is -0.122 and -0.174.
`CCOC(=O)NN=C1C[C@@H](O)[C@@H](O)[C@@H]2[C@@H]3C(=O)N(Cc4ccc5c(c4)OCO5)C(=O)[C@@H]3CC[C@@H]12` came in with a composite z-score of -0.0349.
Consider `CCCCCN1CC=CC23O[C@@H]4C=CCCOC(=O)C4[C@H]2C(=O)N(C(C)CO)[C@@H]3C1=O` (some centres undefined), for which the composite z-score is -0.475 and -0.181.
For the compound `C=C[C@H](OC)[C@@H](O)c1ccc(OCCO)cc1`, the composite z-score was -0.248 and -0.242.
On to `CCCCN1CC=CC23O[C@@H]4C=CCCOC(=O)C4[C@H]2C(=O)N(C(C)CO)[C@@H]3C1=O` (some centres undefined), for which the composite z-score is -0.21 and -0.147.
To `C=CCN(CCCCC)C(=O)C1N(CCOCCO)C(=O)C2C(C(=O)O)C3C=CC21O3` (centres undefined) belongs -0.195 and -0.189.
As for `C=CCN(CCCCC)C(=O)C(c1cccs1)N(C(=O)/C=C\C(=O)O)c1ccc(CCO)cc1` (centres undefined), the figure is -0.183 and -0.0859.
With `O=C1NC(=O)C2C1C=CC(C(O)c1ccc([N+](=O)[O-])cc1)N2Nc1ccc(Cl)cc1Cl` (centres undefined), the composite z-score was 0.0454 and 0.153.
In the case of `COC(=O)[C@@]1(Cc2ccccc2)[C@H]2c3cc(C(=O)N(C)C)n(C[C@H](O)CO)c3C[C@H]2CN1C(=O)c1ccccc1`, the composite z-score was 0.0538 and 0.261.
As for `CO[C@H]1COC(=O)CC=C[C@@H](C)COC(=O)[C@H](CCSC)NC(=O)CC=C[C@@H]1C`, the composite z-score was -0.0942 and -0.0241.
`C=CC[C@@H](O)c1ccc(O)c2ccccc12`: the composite z-score is -0.0523 and -0.153.
To `CCOC(=O)C[C@H]1[C@H](OC(=O)c2ccccc2-c2ccccc2)[C@@H](NC(=O)Cc2ccc(OC)cc2)c2cc(OCCCO)ccc2N1C(=O)c1ccc2ccccc2n1` belongs -0.14 and 0.0777; to `CN1C(=O)C2CC=C([C@H]3Oc4ccccc4S(=O)(=O)N4CCC[C@@H]34)CC2C1=O` (some centres undefined), -0.14 and -0.084.
`C[N+](C)(C)CCCCNC(=O)[C@H]1C[C@H]2C(=O)N[C@@H](CCCC[N+](C)(C)C)C(=O)N2[C@H]1c1ccc(O)cc1`: the composite z-score is -0.14 and -0.108.
Consider `C=CCN(Cc1ccccc1)C(=O)C1N(c2c(Cl)cccc2CO)C(=O)C2C(C(=O)O)C3C=CC21O3` (centres undefined), for which the composite z-score was -0.168 and -0.261.
The compound `O=C1[C@H]2[C@H]3[C@H](O)[C@H](O)CC(=NOCc4ccccc4)[C@H]3CC[C@H]2C(=O)N1Cc1ccccc1` returned a composite z-score of -0.0729.
`COC(=O)[C@@]1(Cc2ccc(F)cc2)[C@H]2c3cc(C(=O)N4CCCC4)n(Cc4c(CO)[nH]cc(C)c4=O)c3C[C@H]2CN1C(=O)c1ccccc1`: the composite z-score is 0.908 and 0.11.
